Source: PubChem BioAssay (NMMLSC)
Shown are actives, neighbours in structure and some others; about 2.2% of the full set was active somewhere.
VLA-4 inh: inhibition in a human VLA-4 binding assay. hit rate 0.2% among 330,000. P13612. VLA-4 expressing cells, ligand binding flow cytometry. AID 2557. inhibition, % (about 7 µM as worked out from the volumes in the protocol); in the data active = inhibition above about 50%
MEKK3 PB1 HTS: MEKK3-MEK5 PB1 interaction, increase or decrease | Q99759 | bead-based flow cytometry, Alexa488-MEK5 binding to MEKK3; actives lie on both sides; 0 = blocked by unlabeled MEK5, 100 = vehicle | binding response (% of control), % at 10 µM | hit rate 1.4% among 290,000;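 active = binding response more than 3 SD above or below the average of its plate-row segment, actives on both sides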;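 note: Alexa488 bead fluorescence after subtracting the streptavidin-only scavenger bead signal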
Target sequence (Q99759 whole entry, looked up): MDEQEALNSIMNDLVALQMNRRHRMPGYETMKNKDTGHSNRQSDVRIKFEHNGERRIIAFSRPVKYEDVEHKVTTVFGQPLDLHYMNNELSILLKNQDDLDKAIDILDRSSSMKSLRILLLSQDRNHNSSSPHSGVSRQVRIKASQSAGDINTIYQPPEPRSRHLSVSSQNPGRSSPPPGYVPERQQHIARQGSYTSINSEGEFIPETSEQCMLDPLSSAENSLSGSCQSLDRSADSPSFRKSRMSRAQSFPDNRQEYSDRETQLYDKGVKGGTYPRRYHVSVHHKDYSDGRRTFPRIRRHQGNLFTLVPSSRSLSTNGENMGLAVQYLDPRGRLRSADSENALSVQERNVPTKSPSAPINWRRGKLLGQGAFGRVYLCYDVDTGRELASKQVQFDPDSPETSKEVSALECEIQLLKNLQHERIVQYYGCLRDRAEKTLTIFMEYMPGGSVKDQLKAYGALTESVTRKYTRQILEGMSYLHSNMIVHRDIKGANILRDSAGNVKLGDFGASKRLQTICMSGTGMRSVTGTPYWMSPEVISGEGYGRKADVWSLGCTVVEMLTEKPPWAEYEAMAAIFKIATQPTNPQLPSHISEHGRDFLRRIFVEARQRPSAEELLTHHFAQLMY
MEKK2wt PB1 HTS: raises or lowers MEK5 binding to wildtype human MEKK2 PB1 domain. bead flow cytometry, Alexa488-MEK5 binding to MEKK2 WT; actives lie on both sides. binding response (% of control), % at 10 µM. Q9Y2U5. hit rate 1.1% among 290,000; in the data active = binding response below about 67% or above about 130%
MEKK2 mut-MEK5: signal of MEK5 binding to mutant human MEKK2 PB1 domain | hit rate 0.35% among 290,000 | percent response, % at 10 µM | AID 1530 | bead flow cytometry, Alexa488-MEK5 binding to MEKK2 mutant; in the data active = percent response above about 24%, passing the limit was not always enough
MEKK2wt confirm: raises or lowers MEK5 binding to wildtype human MEKK2, retest; binding response (% of control), % at 10 µM; bead flow cytometry, Alexa488-MEK5 binding to MEKK2 WT; actives lie on both sides; AID 1892; shares compounds with MEKK3 PB1 HTS; hit rate 2.4% among 5,900; in the data active = binding response below about 16% or above about 210%; inactive = in between
MEKK2mut confirm: signal of MEK5 binding to mutant human MEKK2, retest; hit rate 2% among 5,900; shares compounds with MEKK3 PB1 HTS; percent response, % at 10 µM; bead flow cytometry, Alexa488-MEK5 binding to MEKK2 mutant; in the data active = percent response mostly above about 71%, no sharp cut-off; inactive = mostly below about 38%;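 note: higher means compound restores mutant binding toward wildtype level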
MEKK3-MEK5 inh: MEKK3-MEK5 PB1 inhibition, single concentration confirmation; binding response (% of control), % at 10 µM; shares compounds with MEKK3 PB1 HTS; bead flow cytometry, Alexa488-MEK5 binding to MEKK3; hits give low values; hit rate 1.8% among 5,900;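 active = binding response below 72% of control, or above a set upper limit, though filed actives all read lower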;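 note: 100% = DMSO only wells and 0% = binding blocked by excess unlabeled MEK5; lower values mean stronger disruption of MEK5 binding to MEKK3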
Numbers without * were called inactive; i = inactive; ? = inconclusive; nt = not tested or not shown; [ ] = remark or other dose.

SMILES	VLA-4 inh	MEKK3 PB1 HTS	MEKK2wt PB1 HTS	MEKK2 mut-MEK5	MEKK2wt confirm	MEKK2mut confirm	MEKK3-MEK5 inh
Cc1nnc(N)s1	9	73*[inhibitor]	82	-37	101	0	101
N#Cc1c(N2CCCC2)ccc(Br)c1Cl	10	?	?	-82	nt	nt	nt
CN(C)CCCN1C(=O)C(O)=C(C(=O)c2cccs2)C1c1cccc([N+](=O)[O-])c1 (configuration not stated)	13	2.0*[inhibitor]	1.0*[inhibitor]	-84	99	1	102
CC(C)CC(=O)NC(=S)Nc1nc(-c2ccc(Cl)cc2)cs1	7	155*	104	0	102	0	100
CCc1ccc(C(C(=O)NCCOC)N(C(=O)Cn2nnc3ccccc32)c2cccnc2)cc1 (configuration not stated)	0	2.0*[inhibitor]	2.0*[inhibitor]	5	102	-1	101
CS(=O)(=O)N(CC(=O)Nc1ccc(Br)cc1)C1CCCCC1	-7	102	110	8	nt	nt	nt
CC(C)(C)c1ccc(C(=O)N2CCC(NC(=O)c3ccccc3)CC2)cc1	7	102	104	-2	nt	nt	nt
CCN1CCN(Cc2ccc(NC(=O)c3cc(NC(=O)c4ccc5n[nH]nc5c4)cc(OC)c3)cc2C(F)(F)F)CC1	-11	113	118	13	nt	nt	nt
O=C(Nc1nnc(-c2ccccc2Cl)s1)C1CCN(S(=O)(=O)c2ccc(Cl)cc2)CC1	7	140*	100	0	101	0	101
O=C(Nc1nnc(CCc2ccccc2)s1)c1cccc(F)c1	7	107	107	1	nt	nt	nt
CCC(c1nnnn1Cc1cccs1)N1CCN(C(=O)c2ccco2)CC1 (configuration not stated)	-3	0.0*[inhibitor]	-1.0*[inhibitor]	-13	96	2	102
NC(=O)c1ccc(NS(=O)(=O)c2ccc3ccccc3c2)cc1	-4	100	100	11	nt	nt	nt
COc1ccc(N=c2oc3ccc(OC)cc3cc2-c2nc3ccccc3[nH]2)cc1	3	124*	105	5	101	6	100
NC(=O)CNC(=O)C1CCN(S(=O)(=O)c2ccc(-n3cnnn3)cc2)CC1	2	97	87	-11	nt	nt	nt
Cc1ccc(SC[C@H](Cc2ccccc2)N2CCN(CCc3ccccc3)CCC2=O)cc1	18	86	142*	8	124	37	105
C#CCOCCOCCOCCNc1nc(N2CCN(C(=O)C([C@@H](C)CC)n3cc(C(N)CO)nn3)CC2)nc(N2CCN(C(=O)[C@H](CCC(=O)O)n3cc(C(N)Cc4ccc(O)cc4)nn3)CC2)n1 (some centres not stated)	nt	82	88	3	nt	nt	nt
OC1OC[C@@H](O)[C@H](O)[C@H]1O (some centres not stated)	-3	nt	nt	nt	nt	nt	nt
FC(F)(F)c1cccc(NC(=S)NC(c2ccccc2)c2ccccc2)c1	-4	152*	169*	10	176	42	106
CCN(CC#CCC1(O)c2ccccc2-c2ccccc21)CCO	5	77*[inhibitor]	84	-13	95	-6	98
Cc1ccc(Nc2nc(NCC3CCCO3)nc(N)c2[N+](=O)[O-])cc1 (configuration not stated)	17	104	105	12	nt	nt	nt
c1ccc2c(c1)Cn1nc(Cc3nc4c(s3)CCCC4)nc1-2	0	104	103	1	nt	nt	nt
Cc1c(C)n(CCN(C)C)c2ccc(C(=O)OCCN(C)C)cc12	9	103	110	8	nt	nt	nt
CN(C)/C=C1/OC(=O)C(C#N)=C1c1ccc(Cl)cc1	-1	104	107	8	nt	nt	nt
CCOc1ccc(CN(C)CC(=O)NNC(=O)c2ccc(Cl)cc2)cc1OC	17	128*	98	-1	100	-7	97
COc1ccc(S(=O)(=O)NCCSc2ccc(C)cc2)cc1OC	11	122*	123	9	98	1	100
SMILES	VLA-4 inh	MEKK3 PB1 HTS	MEKK2wt PB1 HTS	MEKK2 mut-MEK5	MEKK2wt confirm	MEKK2mut confirm	MEKK3-MEK5 inh
CCOC(=O)C(C(=O)OCC)c1cc(Br)c2noc3c2c1C(=O)c1ccccc1-3	i	64*[inhibitor]	39*[inhibitor]	-14	44	-25	68*
COc1ccc(Cn2c(SCc3ccc(C)cc3)nc3cc(OC)c(OC)cc3c2=N)cc1Cl	27	102	212*	71*	208*	80*	102
CNC(=O)N(O)C1N(NC(=O)Nc2cccc3ccccc23)C(=S)SC1(C)C (configuration not stated)	16	132*	105	1	101	3	100
Cc1ccccc1S(=O)(=O)Cc1ccc(C(=O)NC2CC2)o1	-10	103	100	2	nt	nt	nt
CC[C@]1(O)CC2CN(CCc3c([nH]c4ccccc34)[C@@](C(=O)OC)(c3cc4c(cc3OC)N(C)[C@H]3[C@@](O)(C(N)=O)[C@H](O)[C@]5(CC)C=CCN6CC[C@]43[C@@H]65)C2)C1 (some centres not stated)	nt	108	123	7	nt	nt	nt
Cc1ccc2[nH]c(=O)c(CN(Cc3cccs3)C(=S)NCc3ccco3)cc2c1	4	130*	100	1	96	-5	100
CC(C)CCNC(=O)C(=O)NCc1ccccc1	-9	49*[inhibitor]	53	-20	96	-1	97
CC1(c2ccc(Cl)cc2Cl)NC(=O)N(CC(=O)Nc2ccc3[nH]c(=O)[nH]c3c2)C1=O (configuration not stated)	20	nt	nt	nt	nt	nt	nt
Cc1ccc(S(=O)(=O)N(C)C)cc1-n1c(SCC(=O)Nc2ccc(F)c(F)c2F)nc2ccccc2c1=O	12	148*	106	1	97	-4	104
CN(C)c1ccc(NC(=O)CN2CCC(O)(c3ccccc3)CC2)cc1	14	1.0*[inhibitor]	nt	-35	33	-25	69*
Cc1cc(C)cc(N(CCC#N)C(=O)COC(=O)c2ccc(OCc3c(C)noc3C)cc2)c1	-6	nt	nt	nt	nt	nt	nt
CCCCCOc1ccc(C2NC(=O)NC2=O)cc1 (configuration not stated)	36	110	113	13	nt	nt	nt
O=C(O)CCn1c(SCc2ccccc2)nc2ccccc21	32	0.0*[inhibitor]	0.0*[inhibitor]	-21	98	-6	98
COCCNC(=O)c1ccc(CS(=O)(=O)c2ccccc2OC)o1	2	107	106	2	nt	nt	nt
CCOC(=O)N/N=C/c1c(C)c(C(=O)c2ccc(F)cc2)n2ccccc12	-4	74*[inhibitor]	67	-12	105	-6	100
Cc1no[n+]([O-])c1COc1ccc(/C=C(\C#N)C(N)=O)cc1	10	134*	104	1	105	3	100
Cc1cc(Cl)ccc1NC(=O)CN1CCCC1	-1	96	101	8	nt	nt	nt
COc1cc(/C=N/NC(=O)C[n+]2ccccc2)cc(OC)c1OC(C)=O	-2	73*[inhibitor]	60*[inhibitor]	-30	86	-11	82
Cc1ccc(Nc2nc(N3CCOCC3)c3ccccc3n2)cc1	8	103	100	4	nt	nt	nt
CCOc1ccc2[nH]c3c(N4CCc5ccccc5C4)ncnc3c2c1	22	115	187*	42	199	46	110
